# Measured values: PubChem BioAssay (NCATS)
# Unmarked numbers belong to inactive results. Inconclusive results are not listed. Where a call stands in place of a potency, no number is given. The source made the active and inactive calls. Unless noted, calls follow the shape of the dose curve; as a rule, active = well fitted curve in the direction sought with a large enough effect; inconclusive = small, poorly fitted or top-dose-only effect, or another doubt; inactive = no such curve, though single readings can be large; an effect the other way counts as inactive or inconclusive.
# What was measured:
# [1] = biological target: Lysosomal acid glucosylceramidase (Homo sapiens) (UniProt P04062); assay: Glucocerebrosidase-p2 (AID 348; in the data active = potency below about 10 µM; also: potency is read from the fitted curve at half-maximal effect); conditions: purified GBA, blue fluorogenic substrate, 40 min
# Lysosomal acid glucosylceramidase (Homo sapiens), sequence (P04062 whole entry, looked up): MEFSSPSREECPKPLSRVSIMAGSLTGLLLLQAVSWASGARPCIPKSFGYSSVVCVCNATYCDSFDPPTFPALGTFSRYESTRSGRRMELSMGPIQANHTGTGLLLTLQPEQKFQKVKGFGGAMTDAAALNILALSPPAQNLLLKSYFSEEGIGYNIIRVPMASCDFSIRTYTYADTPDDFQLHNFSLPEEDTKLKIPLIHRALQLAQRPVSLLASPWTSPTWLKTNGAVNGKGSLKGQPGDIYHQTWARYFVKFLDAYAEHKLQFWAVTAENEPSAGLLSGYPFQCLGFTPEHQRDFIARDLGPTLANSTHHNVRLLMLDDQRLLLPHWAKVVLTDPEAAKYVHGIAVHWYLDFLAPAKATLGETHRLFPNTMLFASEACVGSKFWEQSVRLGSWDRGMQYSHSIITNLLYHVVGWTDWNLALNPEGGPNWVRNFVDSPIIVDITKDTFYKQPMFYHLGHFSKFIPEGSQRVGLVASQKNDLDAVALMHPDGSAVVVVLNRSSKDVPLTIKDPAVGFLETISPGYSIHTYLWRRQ
# How it was run: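 Compounds titrated from 0.6 nM upwards against 0.2 nM enzyme in pH 5.9 citric acid/KH2PO4, taurocholate, tween-20; blue fluorogenic substrate 80 uM, 40 min room temperature, stopped and read Ex 365/Em 440 for AC50.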
# [2] = biological target: Cytochrome P450 1A2 (Homo sapiens) (UniProt P05177); assay: p450-cyp1a2 (AID 410; calls by dose curve; also: potency is read from the fitted curve at half-maximal effect); conditions: recombinant CYP1A2, luciferin-ME demethylation, luminescence; series mostly up to 57 µM
# Cytochrome P450 1A2 (Homo sapiens), sequence (P05177 whole entry, looked up): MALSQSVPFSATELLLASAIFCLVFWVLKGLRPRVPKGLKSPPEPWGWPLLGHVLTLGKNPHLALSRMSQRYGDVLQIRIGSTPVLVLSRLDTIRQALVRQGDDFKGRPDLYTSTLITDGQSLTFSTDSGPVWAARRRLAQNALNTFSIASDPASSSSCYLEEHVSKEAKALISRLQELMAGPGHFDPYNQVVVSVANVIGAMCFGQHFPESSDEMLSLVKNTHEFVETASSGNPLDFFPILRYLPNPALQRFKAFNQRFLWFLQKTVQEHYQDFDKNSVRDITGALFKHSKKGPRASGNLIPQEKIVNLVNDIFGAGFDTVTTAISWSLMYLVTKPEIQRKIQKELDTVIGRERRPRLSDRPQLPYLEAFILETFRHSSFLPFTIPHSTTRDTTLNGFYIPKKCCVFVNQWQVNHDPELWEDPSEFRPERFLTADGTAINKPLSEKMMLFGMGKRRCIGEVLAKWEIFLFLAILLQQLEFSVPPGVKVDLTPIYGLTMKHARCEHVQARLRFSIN
# How it was run: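 20nM CYP1A2 with 100uM Luciferin-ME (at Km) in 100mM KPO4; compound preincubated 10 min, NADPH regeneration added, 60 min at room temperature. Luciferin quantified by luminescence after detection reagent; normalized to 57 uM furafylline.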
# [3] = Stat Signaling Pathway (AID 446; active = well fitted curve in either direction with a large enough effect, not every such curve was filed as active;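 also: ME-180 cervical cancer cells given 40 pM IL-6 alongside compound; SIE-controlled beta-lactamase reporter measured as 460/530 nm FRET emission ratio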); conditions: ME-180 SIE beta-lactamase reporter, IL-6 stimulated, 5 h; at 7.69 µM (top of the series) unless noted
# How it was run: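 Screening format detects activators and inhibitors alike: ME-180 SIE-bla cells stimulated at 40 pM IL-6 for 5 hrs with compound, then dual-emission beta-lactamase read at 405 nm excitation.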
# [4] = biological target: Glucocorticoid receptor (Homo sapiens) (UniProt P04150); assay: GR-GFP Redistribution (AID 450;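 active = compounds whose dose series gives a full or clear partial fitted curve of increased nuclear translocation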; also: potency is read from the fitted curve at half-maximal effect); conditions: U2OS GR-GFP nuclear translocation, laser cytometry, 2 h
# Glucocorticoid receptor (Homo sapiens), sequence (P04150 whole entry, looked up, the tested form may be a part): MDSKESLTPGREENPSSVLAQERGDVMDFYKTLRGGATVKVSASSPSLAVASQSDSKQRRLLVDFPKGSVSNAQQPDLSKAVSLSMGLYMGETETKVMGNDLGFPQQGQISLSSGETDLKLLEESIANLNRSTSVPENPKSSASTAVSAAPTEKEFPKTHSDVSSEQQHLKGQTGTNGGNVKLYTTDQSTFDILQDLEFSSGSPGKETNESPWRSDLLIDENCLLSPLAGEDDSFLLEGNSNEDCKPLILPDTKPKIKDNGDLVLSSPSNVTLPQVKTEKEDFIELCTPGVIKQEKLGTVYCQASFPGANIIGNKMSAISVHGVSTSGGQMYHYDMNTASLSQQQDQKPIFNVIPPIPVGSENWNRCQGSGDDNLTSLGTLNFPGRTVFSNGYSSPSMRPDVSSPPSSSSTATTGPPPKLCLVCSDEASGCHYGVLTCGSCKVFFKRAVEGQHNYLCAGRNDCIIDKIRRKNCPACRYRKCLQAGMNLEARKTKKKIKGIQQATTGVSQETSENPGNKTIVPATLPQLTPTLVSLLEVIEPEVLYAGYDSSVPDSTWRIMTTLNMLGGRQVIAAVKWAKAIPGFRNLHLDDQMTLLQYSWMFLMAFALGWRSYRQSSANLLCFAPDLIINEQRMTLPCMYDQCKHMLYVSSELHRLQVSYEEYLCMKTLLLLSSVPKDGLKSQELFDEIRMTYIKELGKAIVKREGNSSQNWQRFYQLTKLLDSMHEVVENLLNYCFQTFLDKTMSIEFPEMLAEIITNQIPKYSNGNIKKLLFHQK
# [5] = biological target: Glucocorticoid receptor (Homo sapiens) (UniProt P04150); assay: GR-EFC Redistribution (AID 451; calls by dose curve; also: potency is read from the fitted curve at half-maximal effect); conditions: CHO-K1 GR-EFC translocation, beta-gal luminescence, 2 h
# How it was run: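 CHO-K1 cells expressing nuclear EA and GR-ED fragments of b-gal; compounds titrated up to 46 uM final, 2 h at 37 C. GR nuclear translocation read as complemented b-gal luminescence after 1 h RT detection.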
# [6] = biological target: Mitogen-activated protein kinase 10 (Mus musculus) (UniProt Q61831); assay: JNK3 AlphaScreen Assay (AID 530; active = well fitted curve in either direction with a large enough effect, not every such curve was filed as active;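 also: kinase came from lysate of stimulated human HepG2 cells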; also: potency is read from the fitted curve at half-maximal effect;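 as to activity change, negative = inhibition: signal reports phosphorylation of biotinylated GST-cJun 1-79 at Ser73 with 10 µM ATP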); conditions: JNK3 lysate, c-Jun phosphorylation; series mostly up to 57.1 µM
# How it was run: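 Pre-activated (IL-1β/TNFα) JNK3 in HepG2 lysates phosphorylates biotin-GST-cJun(1-79), 10 uM ATP; anti-phospho-cJun(Ser73) AlphaScreen read at room temperature, pH 7.6 Tris buffer. Compounds pre-incubated 15 min as titrations.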
# [7] = biological target: 3',5'-cyclic-AMP phosphodiesterase 4B (Homo sapiens) (UniProt Q07343); assay: qHTS Assay for Inhibitors of PDE-IV (AID 607; active = well fitted activation curve with a large enough effect in the main read-out, with a control signal flat, not every such curve was filed as active); conditions: HEK293 ACTOne CNG channel cells, membrane potential fluorescence; series mostly up to 22.9 µM
# 3',5'-cyclic-AMP phosphodiesterase 4B (Homo sapiens), sequence (Q07343 whole entry, looked up): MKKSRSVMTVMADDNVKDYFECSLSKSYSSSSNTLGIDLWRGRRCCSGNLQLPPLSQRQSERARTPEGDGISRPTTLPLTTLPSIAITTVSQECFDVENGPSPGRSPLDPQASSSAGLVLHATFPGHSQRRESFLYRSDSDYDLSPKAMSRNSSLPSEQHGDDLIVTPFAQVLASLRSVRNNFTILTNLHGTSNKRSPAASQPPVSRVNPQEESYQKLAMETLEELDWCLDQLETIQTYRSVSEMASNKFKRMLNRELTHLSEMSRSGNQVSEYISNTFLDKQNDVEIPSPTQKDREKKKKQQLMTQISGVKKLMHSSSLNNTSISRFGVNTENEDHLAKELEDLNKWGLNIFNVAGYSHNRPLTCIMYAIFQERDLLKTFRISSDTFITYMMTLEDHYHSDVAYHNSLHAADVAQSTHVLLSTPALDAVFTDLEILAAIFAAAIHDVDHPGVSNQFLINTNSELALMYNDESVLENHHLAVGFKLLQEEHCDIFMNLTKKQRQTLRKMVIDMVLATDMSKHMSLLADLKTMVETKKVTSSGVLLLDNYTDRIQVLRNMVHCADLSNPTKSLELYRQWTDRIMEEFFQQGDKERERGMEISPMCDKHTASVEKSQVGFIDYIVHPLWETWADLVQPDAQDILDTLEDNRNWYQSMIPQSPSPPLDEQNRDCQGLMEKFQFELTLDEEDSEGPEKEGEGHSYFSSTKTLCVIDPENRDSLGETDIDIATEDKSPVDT
# How it was run: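 The readout is membrane depolarisation from a cAMP-sensing CNG channel, detected with a potential dye at ex 535/em 590. Cells were HEK293-derived (endogenous PDE-IV) at 1000 cells/well, titrated up to 22.9 uM final.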
# [8] = biological target: Cytochrome P450 3A4 (Homo sapiens) (UniProt P08684); assay: qHTS Assay for Activators of Cytochrome P450 3A4 (AID 885); conditions: recombinant CYP3A4, Luciferin-PPXE luminescence, 60 min; series mostly up to 57.1 µM; also: nearly all actives have a fitted effect of over 65% in size
# Cytochrome P450 3A4 (Homo sapiens), sequence (P08684 whole entry, looked up): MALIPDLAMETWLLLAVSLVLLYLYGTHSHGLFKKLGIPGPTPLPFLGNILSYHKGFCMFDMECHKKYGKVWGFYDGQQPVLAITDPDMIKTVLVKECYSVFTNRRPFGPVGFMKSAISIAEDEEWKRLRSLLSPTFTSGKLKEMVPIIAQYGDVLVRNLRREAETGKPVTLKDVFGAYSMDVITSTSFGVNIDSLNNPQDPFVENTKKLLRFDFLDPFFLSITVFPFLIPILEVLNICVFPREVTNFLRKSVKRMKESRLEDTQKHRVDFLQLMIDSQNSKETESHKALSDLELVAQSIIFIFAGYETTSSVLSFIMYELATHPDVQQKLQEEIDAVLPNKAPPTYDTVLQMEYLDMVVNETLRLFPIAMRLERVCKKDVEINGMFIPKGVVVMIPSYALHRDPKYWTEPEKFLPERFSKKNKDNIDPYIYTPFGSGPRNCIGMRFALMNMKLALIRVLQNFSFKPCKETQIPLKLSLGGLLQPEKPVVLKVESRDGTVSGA
# How it was run: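 Steps: enzyme/substrate mix dispensed; compound added, 10 min RT; NADPH regeneration solution added, 60 min RT; luciferin detection buffer stops reaction; 20 min later luminescence measured.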
# [9] = biological target: Dual specificity protein kinase CLK4 (Homo sapiens) (UniProt Q9HAZ1); assay: qHTS Assay for Inhibitors of CDC-like Kinase 4 (Kinase-Glo Assay) (AID 1770); conditions: recombinant Clk4, Kinase-Glo ATP depletion luminescence; series mostly up to 66.7 µM; also: nearly all actives have a fitted effect of over 65% in size; also: potency is read from the fitted curve at half-maximal effect
# Dual specificity protein kinase CLK4 (Homo sapiens), sequence (Q9HAZ1 whole entry, looked up): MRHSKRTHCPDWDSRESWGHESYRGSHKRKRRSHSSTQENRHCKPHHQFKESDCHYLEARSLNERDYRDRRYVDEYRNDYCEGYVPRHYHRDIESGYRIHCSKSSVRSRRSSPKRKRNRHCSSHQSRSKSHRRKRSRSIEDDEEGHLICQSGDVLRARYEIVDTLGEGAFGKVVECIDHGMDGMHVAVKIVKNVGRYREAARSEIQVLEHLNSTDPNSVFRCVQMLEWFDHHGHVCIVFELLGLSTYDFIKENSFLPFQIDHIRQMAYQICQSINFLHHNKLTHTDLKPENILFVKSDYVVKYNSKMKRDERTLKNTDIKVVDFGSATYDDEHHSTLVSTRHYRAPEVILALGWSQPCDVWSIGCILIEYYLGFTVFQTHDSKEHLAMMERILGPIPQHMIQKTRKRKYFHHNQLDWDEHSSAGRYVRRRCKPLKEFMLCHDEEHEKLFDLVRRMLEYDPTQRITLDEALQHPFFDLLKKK
# How it was run: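 Inhibition was judged from remaining ATP, measured by Ultra-Glo luciferase bioluminescence after Clk4 (25 nM) had acted on RS peptide at 1 uM ATP for 4.5 hours, room temperature.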
# [10] = biological target: Dual specificity protein kinase CLK4 (Homo sapiens) (UniProt Q9HAZ1); assay: qHTS Assay for Inhibitors of CDC-like Kinase 4 (ADP-Glo Assay) (AID 1771); conditions: recombinant CLK4, ADP-Glo luminescence; series mostly up to 80 µM; also: nearly all actives have a fitted effect of over 70% in size; also: potency is read from the fitted curve at half-maximal effect
# How it was run: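 25 nM Clk4 with 100 uM RS repeat peptide and 1 uM ATP (final) in buffer with 2 mM MgCl2, 0.5 mM EGTA, 2.5 mM DTT, 0.01% Triton X-100; 1 h at room temperature; ADP-Glo luminescence for ADP formed.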
# [11] = biological target: Dual specificity protein kinase CLK4 (Homo sapiens) (UniProt Q9HAZ1); assay: qHTS Assay for Inhibitors of CDC-like Kinase 4 (ADP-FP Assay) (AID 1795); conditions: Transcreener ADP fluorescence polarization; series mostly up to 50 µM; also: nearly all actives have a fitted effect of over 60% in size; also: potency is read from the fitted curve at half-maximal effect;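 as to activity change, negative = inhibition: recombinant human CLK4 phosphorylating RS repeat peptide at 1 µM ATP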
# How it was run: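 Inhibition of ADP formation by 6.25 nM Clk4 is measured using 1 uM ATP and 100 uM RS repeat peptide over one hour. Produced ADP displaces a fluorescent tracer from antibody, lowering polarization.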
# [12] = biological target: Ubiquitin carboxyl-terminal hydrolase 1 (Homo sapiens) (UniProt O94782); assay: Inhibitors of USP1/UAF1: Pilot qHTS (AID 504865); conditions: purified USP1/UAF1, Ub-rhodamine cleavage fluorescence; series mostly up to 54.9 µM;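 also: rhodamine fluorescence freed from ubiquitin-rhodamine substrate followed over time; top concentration of the series differs between compounds; nearly all actives have a fitted effect of over 35% in size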
# Ubiquitin carboxyl-terminal hydrolase 1 (Homo sapiens), sequence (O94782 whole entry, looked up): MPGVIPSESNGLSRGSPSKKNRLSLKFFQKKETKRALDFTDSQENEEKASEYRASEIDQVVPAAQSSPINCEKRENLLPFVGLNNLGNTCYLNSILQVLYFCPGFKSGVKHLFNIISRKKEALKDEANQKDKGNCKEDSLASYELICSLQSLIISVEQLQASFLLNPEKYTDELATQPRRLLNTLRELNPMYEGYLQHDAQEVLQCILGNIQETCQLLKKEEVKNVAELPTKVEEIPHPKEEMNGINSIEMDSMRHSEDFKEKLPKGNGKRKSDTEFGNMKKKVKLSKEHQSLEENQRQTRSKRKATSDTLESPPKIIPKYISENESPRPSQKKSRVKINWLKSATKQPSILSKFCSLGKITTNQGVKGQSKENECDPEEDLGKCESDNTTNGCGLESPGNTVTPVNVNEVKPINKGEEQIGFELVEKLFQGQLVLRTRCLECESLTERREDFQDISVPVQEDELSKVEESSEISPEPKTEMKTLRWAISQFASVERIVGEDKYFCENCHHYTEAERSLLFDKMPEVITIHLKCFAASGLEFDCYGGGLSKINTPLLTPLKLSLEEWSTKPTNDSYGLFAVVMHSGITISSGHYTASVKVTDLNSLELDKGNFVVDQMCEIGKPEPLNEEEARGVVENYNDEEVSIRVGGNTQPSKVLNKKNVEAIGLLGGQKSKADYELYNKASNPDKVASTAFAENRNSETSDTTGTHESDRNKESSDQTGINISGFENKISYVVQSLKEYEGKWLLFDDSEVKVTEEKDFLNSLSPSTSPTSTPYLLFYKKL
# How it was run: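 Kinetic fluorescence assay: 1nM USP1/UAF1, 15 min compound preincubation, then 150nM Ub-Rho; 480/540 nm.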
# [13] = Primary qHTS for small molecule stabilizers of the endoplasmic reticulum resident proteome: Secreted ER Calcium Modulated Protein (SERCaMP) assay (AID 1508630); conditions: SH-SY5Y GLuc-SERCaMP (Gaussia luciferase released on ER calcium loss) secretion, thapsigargin, luminescence; series mostly up to 38.4 µM
# How it was run: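 GLuc-SERCaMP-expressing SH-SY5Y cells, pretreated 16 h with compound, are challenged with thapsigargin to empty ER calcium stores; after 4 h, coelenterazine is added directly to the medium and luminescence is imaged.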
# [14] = AP1 Signaling Pathway (AID 357; active = well fitted curve in either direction with a large enough effect, not every such curve was filed as active); conditions: ME-180 AP-1-bla reporter, EGF-induced, beta-lactamase ratio, 5 h; at 7.69 µM (top of the series) unless noted
# How it was run: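 Titration-series screen for positive or negative modulators of EC50 EGF-induced signaling in ME-180 cells carrying an AP-1-driven beta-lactamase reporter. After 5 hours at 37 degrees Celsius, CCF4 460nm/530nm emission ratio gave %Activity; AC50 values derived.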
# [15] = qHTS Assay for Identification of Small Molecule Agonists for Hypoxia Response Element Signaling Pathway (AID 914; active = well fitted activation curve with a large enough effect in the signal ratio, with a control signal flat, not every such curve was filed as active; the % refers to the signal ratio; also: potency is read from the fitted curve at half-maximal effect); conditions: ME-180 (cervical carcinoma) HRE-bla reporter, beta-lactamase ratio, CoCl2, 17 h; activation: active compounds read high
# How it was run: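 Cells were plated overnight, pin-dosed with compound in a titration series, co-stimulated with EC50 CoCl2 and incubated 17 hours at 37 degrees Celsius. CCF4 substrate was then loaded, and AC50 values came from the 460nm/530nm ratio.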
# [16] = biological target: Cytochrome P450 3A4 (Homo sapiens) (UniProt P08684); assay: qHTS Assay for Inhibitors and Substrates of Cytochrome P450 3A4 (AID 884); conditions: recombinant CYP3A4, Luciferin-PPXE luminescence; series mostly up to 57.1 µM; also: potency is read from the fitted curve at half-maximal effect; nearly all actives have a fitted effect of over 50% in size
# How it was run: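 20 nM human CYP3A4 with 25 uM Luciferin-PPXE (at KM) in 200 mM KPO4, preincubated 10 min with compound; NADPH regeneration started a 60 min RT reaction. Luciferin detected by luminescence, normalized to 57 uM ketoconazole as full inhibition.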
# [17] = biological target: Cytochrome P450 2D6 (Homo sapiens) (UniProt P10635); assay: qHTS Assay for Inhibitors and Substrates of Cytochrome P450 2D6 (AID 891); conditions: recombinant CYP2D6, luciferin-ME EGE luminescence; series mostly up to 57.1 µM; also: potency is read from the fitted curve at half-maximal effect; nearly all actives have a fitted effect of over 60% in size
# How it was run: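 Human CYP2D6 (5 nM) with 30 uM Luciferin-ME EGE (at Km) in 100 mM KPO4, compound preincubated 10 min, then NADPH regeneration system for 60 min at room temperature. Luciferin read by luminescence; normalized to 1.43 uM quinidine.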
# [18] = biological target: Cytochrome P450 2C19 (Homo sapiens) (UniProt P33261); assay: qHTS Assay for Inhibitors and Substrates of Cytochrome P450 2C19 (AID 899); conditions: recombinant CYP2C19, luciferin-H EGE luminescence; series mostly up to 57.1 µM; also: potency is read from the fitted curve at half-maximal effect; nearly all actives have a fitted effect of over 60% in size
# Cytochrome P450 2C19 (Homo sapiens), sequence (P33261 whole entry, looked up): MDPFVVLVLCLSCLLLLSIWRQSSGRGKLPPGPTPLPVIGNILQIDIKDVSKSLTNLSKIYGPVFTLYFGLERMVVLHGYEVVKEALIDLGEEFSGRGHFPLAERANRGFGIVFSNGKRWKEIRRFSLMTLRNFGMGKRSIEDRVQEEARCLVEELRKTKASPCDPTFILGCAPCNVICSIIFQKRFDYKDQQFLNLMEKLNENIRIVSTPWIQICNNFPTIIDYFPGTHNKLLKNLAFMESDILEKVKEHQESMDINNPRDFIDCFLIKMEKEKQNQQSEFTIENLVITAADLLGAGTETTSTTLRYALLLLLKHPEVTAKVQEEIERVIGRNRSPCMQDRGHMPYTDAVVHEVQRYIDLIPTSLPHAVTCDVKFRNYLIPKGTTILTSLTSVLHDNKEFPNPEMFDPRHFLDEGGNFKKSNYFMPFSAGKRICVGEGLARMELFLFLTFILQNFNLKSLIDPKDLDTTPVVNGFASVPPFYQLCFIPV
# How it was run: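 Luminescent read-out of luciferin formed from Luciferin-H EGE (10uM, equal to KM). Enzyme 5nM in 50mM KPO4; compound added, 10 min at 37C, then NADPH regenerating system for 60 min at 37C. Full inhibition defined by 57uM ketoconazole.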
# [19] = NFAT Signaling Pathway (AID 444; active = well fitted curve in either direction with a large enough effect, not every such curve was filed as active;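 also: carbachol stimulus at about its EC50 of 1 µM final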); conditions: Jurkat NFAT-bla M1, carbachol, beta-lactamase ratio, 5 h; at 7.69 µM (top of the series) unless noted
# How it was run: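 Jurkat cells with NFAT-driven β-lactamase reporter and co-expressed M1 receptor, stimulated with carbachol (final 1 uM, ~EC50), compound titration, 5 h at 37 °C. CCF4 loaded 1 h at RT; 460/530 nm ratio gave %activity and AC50.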
# [20] = biological target: Cytochrome P450 2C9 (Homo sapiens) (UniProt P11712); assay: qHTS Assay for Inhibitors and Substrates of Cytochrome P450 2C9 (AID 883); conditions: recombinant CYP2C9, luciferin-H luminescence, 60 min; series mostly up to 57.1 µM; also: nearly all actives have a fitted effect of over 60% in size
# How it was run: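 10nM CYP2C9 + 100uM Luciferin-H (=KM), 25mM KPO4; cpd 10 min 37C; NADPH regen, 60 min 37C; stop/detect with P450 Glo-Buffer 20 min; luminescence. Norm. to 57uM sulphaphenazole as full inhibition.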
Structure (SMILES),Potency [1] [µM],Potency [2],"activity, negative = inhibition [3]",Potency [4] [µM],Potency [5] [µM],Potency [6],Potency [7],Potency [8],Potency [9],Potency [10],Potency [11],Potency [12],outcome [13],"activity change, negative = inhibition [14]",Potency [15],Potency [16],Potency [17],Potency [18],"activity change, negative = inhibition [19] [%]",Potency [20]
COc1cccc(Cn2c(=O)c(-c3cccs3)nc3cnc(N4CCNCC4)nc32)c1,> 11.4,15.8 µM (active),114% [activator] (active),> 9.22,> 46,3.98 µM [activator] (active),inactive,inactive,inactive,inactive,inactive,inactive,inactive,,,,,,,
CCNc1ncc2nc(-c3ccc(OC)cc3)c(=O)n(CCc3ccccc3)c2n1,> 11.4,,122% [activator] (active),> 9.22,,inactive,,,inactive,inactive,inactive,inactive,inactive,107% [activator] (active),0.501 µM (active),,,,,
O=c1c(-c2ccccc2)nc2cnc(N3CCOCC3)nc2n1Cc1ccc(F)cc1,> 11.4,20 µM (active),,> 9.22,> 46,inactive,,,inactive,inactive,inactive,inactive,inactive,,,,,,,
CN(C)c1ncc2nc(-c3ccc(Cl)cc3)c(=O)n(Cc3cccs3)c2n1,> 11.4,1.58 µM (active),153% [activator] (active),> 9.22,> 46,inactive,inactive,,inactive,inactive,inactive,inactive,inactive,,0.398 µM (active),,,,,
COc1ccc2[nH]cc(CCNc3ncnc4ccc(-c5c(C)noc5C)cc34)c2c1,> 11.4,7.94 µM (active),,> 46,> 46,inactive,inactive,inactive,7.94 µM (active),5.01 µM (active),3.98 µM (active),inactive,inactive,,,3.16 µM (active),6.31 µM (active),3.98 µM (active),,
CN(C)c1ncc2nc(-c3cccs3)c(=O)n(Cc3cccs3)c2n1,> 11.4,,,> 9.22,> 46,inactive,inactive,inactive,inactive,inactive,inactive,inactive,inactive,21.5%,,,,,,
CN1CCN(c2ncc3nc(-c4cn(C)c5ccccc45)c(=O)n(CCc4ccccc4)c3n2)CC1,> 11.4,inactive,,> 9.22,> 46,inactive,inactive,inactive,inactive,inactive,inactive,inactive,inactive,,3.16 µM (active),,,,,
CCNc1ncc2nc(-c3ccc(Cl)cc3)c(=O)n(Cc3cccc(OC)c3)c2n1,> 11.4,inactive,,> 9.22,> 46,inactive,inactive,,inactive,inactive,inactive,,inactive,,0.316 µM (active),,,,,
Cn1cc(-c2nc3cnc(Oc4cccc(Cl)c4)nc3n(C3CC3)c2=O)c2ccccc21,> 11.4,12.6 µM (active),9.54%,> 9.22,> 46,inactive,,,inactive,inactive,inactive,inactive,inactive,,,,,,6.59,
COc1ccccc1CNc1cc(-c2ccccc2C)ncn1,> 11.4,5.01 µM (active),14.3%,> 46,> 46,inactive,,inactive,inactive,inactive,inactive,,inactive,,,,,,-18.6,
CS(=O)(=O)Nc1cccc(-c2nccc(NCc3cccs3)n2)c1,> 11.4,,-12.9%,> 46,> 46,inactive,inactive,,28.2 µM (active),35.5 µM (active),inactive,inactive,inactive,,,,,,14.7,
CCNc1ncc2nc(-c3ccc(OC)cc3)c(=O)n(Cc3ccc(F)cc3)c2n1,> 11.4,inactive,,> 9.22,> 46,inactive,,,inactive,inactive,inactive,inactive,inactive,,1.26 µM (active),,,,,inactive
CCNc1ncc2nc(CCc3ccccc3)c(=O)n(Cc3ccc(F)cc3)c2n1,> 11.4,3.16 µM (active),26.2%,> 9.22,> 46,inactive,,inactive,inactive,inactive,inactive,inactive,inactive,,,2.51 µM (active),,,20.5,
COc1cccc(-c2ccc3ncnc(NC4CC4)c3c2)c1,> 11.4,0.2 µM (active),,,> 46,inactive,,inactive,0.447 µM (active),0.316 µM (active),0.126 µM (active),inactive,inactive,,,2 µM (active),,1.26 µM (active),2.56,
